Results: PubChem BioAssay AID1946 (Johns Hopkins Ion Channel Center, 2009)
Out of some 2,400 compounds screened, about 180 (7.5%) were called active. The sample holds actives, similar compounds and a random draw of the others, so the mix is not that of the screen.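 How the source made its calls: active means readout below zero, meaning a drop past 3 SD under the dofetilide-free negative control mean; inactive means the rest.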

molecular target: Potassium voltage-gated channel subfamily KQT member 2 (Rattus norvegicus) (UniProt O88943); assay: rat KCNQ2 channel inhibition by compounds alone, confirmation, counter-screen for hERG block protector project, cell-based, CHO, FluxOR thallium flux (AID 1946); settings: CHO-KCNQ2 cells, FluxOR thallium flux fluorescence; at 10 µM; active compounds read low; zero marks the 3-SD hit cutoff
Sequence (O88943 whole entry, looked up): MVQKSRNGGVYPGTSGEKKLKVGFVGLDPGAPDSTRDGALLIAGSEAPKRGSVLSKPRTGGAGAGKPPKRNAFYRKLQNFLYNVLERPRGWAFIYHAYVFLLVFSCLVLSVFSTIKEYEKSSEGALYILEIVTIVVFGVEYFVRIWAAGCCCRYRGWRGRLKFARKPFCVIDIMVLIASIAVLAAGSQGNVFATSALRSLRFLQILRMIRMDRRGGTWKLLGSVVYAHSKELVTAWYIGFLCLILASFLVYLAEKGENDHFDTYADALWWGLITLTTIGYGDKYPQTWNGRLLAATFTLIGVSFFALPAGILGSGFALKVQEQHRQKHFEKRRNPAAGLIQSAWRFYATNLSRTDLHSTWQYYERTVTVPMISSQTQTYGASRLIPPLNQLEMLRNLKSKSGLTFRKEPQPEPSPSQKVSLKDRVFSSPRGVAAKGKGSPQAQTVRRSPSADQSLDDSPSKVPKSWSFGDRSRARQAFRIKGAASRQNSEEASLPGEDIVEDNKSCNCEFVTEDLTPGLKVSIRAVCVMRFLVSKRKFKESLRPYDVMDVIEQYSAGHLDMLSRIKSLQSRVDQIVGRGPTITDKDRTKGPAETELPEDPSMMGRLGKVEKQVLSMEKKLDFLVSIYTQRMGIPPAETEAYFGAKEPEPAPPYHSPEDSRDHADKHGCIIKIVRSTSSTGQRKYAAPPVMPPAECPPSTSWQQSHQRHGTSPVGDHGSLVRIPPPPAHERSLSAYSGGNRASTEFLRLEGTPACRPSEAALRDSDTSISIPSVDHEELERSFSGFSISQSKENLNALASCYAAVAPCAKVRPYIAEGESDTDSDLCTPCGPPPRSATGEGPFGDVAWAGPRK

| SMILES | activity change vs negative control |
| --- | --- |
| Cc1ccc(C(=O)O)cc1-c1ccc(/C=C2\SC(=O)N(CC(=O)Nc3ccccc3)C2=O)o1 | 1.7% (inactive) |
| CCOC(=O)c1ccc(NC(=O)Cn2nnc(-c3ccccc3)n2)cc1 | -3.4% (active) |
| Cc1ccc(C(=O)c2ccccc2C(=O)O)c(O)c1 | 6.4% (inactive) |
| Cc1ccccc1NC(=O)CN1C(=O)S/C(=C\c2ccc(-c3cc(C(=O)O)ccc3C)o2)C1=O | 10.7% (inactive) |
| CCCN(CCC)C(=S)NC(=O)c1ccc(-c2ccccc2)cc1 | 106% (inactive) |
| COc1cccc(C(=O)NNC(=O)C(=O)Nc2ccc(C)cc2)c1 | 99.7% (inactive) |
| CN1C(=O)/C(=N/OC(=O)c2ccccc2)c2ccccc21 | 8% (inactive) |
| CC12CCC(C(=O)NCc3ccc4c(c3)OCO4)(CC1=O)C2(C)C (configuration not stated) | 9.1% (inactive) |
| CCSc1nc2c(sc3ccccc32)c(=O)n1C(C)C | 54.6% (inactive) |
| O=C(N/N=C/c1ccccn1)c1cc(-c2ccc(Br)cc2)nc2ccccc12 | -4.7% (active) |
| CCCCC1(O)CC(C(F)(F)F)=NN1C(=O)COc1ccccc1 (configuration not stated) | -7.8% (active) |
| O=C1NC(=O)/C(=C/c2cc3c(cc2Br)OCO3)S1 | -0.8% (active) |
| O=C(NC(=S)NNC(=O)c1cccs1)c1ccc(Br)o1 | 18.8% (inactive) |
| COc1ccc(C(=O)NNC(=O)C(=O)Nc2cccc3ccccc23)cc1 | 80.5% (inactive) |
| COc1ccc(-n2ncc3c2CC(C)(C)CC3NC(=O)c2cn[nH]c2)cc1 (configuration not stated) | 0.2% (inactive) |
| Cc1ccc(-n2c(C)cc(C(=O)CN3CCOCC3)c2C)cc1 | 10.9% (inactive) |
| CCCN(CCC)C(=S)NC(=O)c1ccc(Cl)cc1Cl | 78% (inactive) |
| O=C(NC(=S)Nc1ccccc1)c1cccs1 | 17.9% (inactive) |
| Cc1sc2nc(CN3CCOCC3)[nH]c(=S)c2c1C | 108% (inactive) |
| Cc1nnc(NC(=O)C2CCCN(S(=O)(=O)c3ccccc3C(F)(F)F)C2)s1 (configuration not stated) | 19.4% (inactive) |
| CCOC(=O)C(=CNc1ccc(OC)cc1[N+](=O)[O-])C(=O)OCC | 13.9% (inactive) |
| C=CCn1c(O)c(N=NC(=S)Nc2ccc(OC)c(Cl)c2)c2ccccc21 | 18.3% (inactive) |
| CCCn1c(=S)[nH]c2sc3c(c2c1=O)CCCC3 | 95% (inactive) |
| CC(=O)Nc1ccccc1C(=O)C(=O)Nc1ccc(Cl)cc1 | 5.3% (inactive) |
| CCN(CC)C(=S)NC(=O)c1ccc(Cl)cc1Cl | 32% (inactive) |
| CC(C)N1CC(C(=O)Nc2ccc(Cl)c(Cl)c2)CC1=O (configuration not stated) | -0.8% (active) |
| Cc1ccc(NC(=O)CN2C(=O)S/C(=C\c3ccc(-c4cccc(C(=O)O)c4C)o3)C2=O)cc1 | -4% (active) |
